ARNT TACC3 PPI: disruptors of ARNT/TACC3 protein interaction, primary screen, biochemical, AlphaScreen, single concentration | AlphaScreen His-ARNT PAS-B/GST-TACC3 binding, luminescence; TACC3 fragment carries E629A point mutation | Transforming acidic coiled-coil-containing protein 3 (Homo sapiens), Q9Y6A5 | inhibition, % at 9.99 µM | AID 623870, 2012 | 390,000 tested, 0.66% active;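 active = mean inhibition of replicates at least 50% and at least half of replicates each reaching 50%; inconclusive = half or more replicates reach 50% but mean below 50%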;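 also: 0% = complete ARNT plus TACC3 wells and 100% = ARNT alone without TACC3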
rRNA inh HTS: reduced GFP signal of wild-type E. coli, primary screen, bacterial rRNA inhibitor project, GFP/RFP fluorescence, OD600, single point. E. coli WT GFP vs humanized-ribosome RFP mutants, 24 h; active compounds read low; DMSO median 0, no signal -100. AID 720706, 2013. GFP signal change (wild-type ribosome), % (test concentration not listed). 350,000 tested, 1.6% active;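 active = significant combined selectivity score with lowered wild-type GFP, culture density cut under 30%, mutant RFP and density less affected; inactive = any of these conditions unmet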
F508del corr: F508del CFTR correction, initial screen, CFBE line, single point; CFBE cells, YFP halide quenching; stimulated with forskolin plus potentiator P3; % fluorescence drop versus neutral controls; activity (quench increase), % at 7.58 µM; 350,000 tested, 0.36% active; AID 720511, 2013;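 active = mean added fluorescence quench of at least 8% versus neutral control, with both replicates also reaching 8%; inconclusive = only one of the mean or replicate conditions met; inactive = mean below 8% and not both replicates reaching 8%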;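 also: cells transiently co-express mutant CFTR-F508del with the halide-sensitive YFP; corrector assay measuring rescue of mutant channel to the surface after 24 h compound exposure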
PvdQ acylase: P. aeruginosa PvdQ acylase inhibitors, primary screen, biochemical, fluorescence, plate reader and imaging, single point. PvdQ acylase [Pseudomonas aeruginosa LESB58]. purified PvdQ acylase. inhibition, % at 10 µM. 340,000 tested, 0.063% active. AID 488965, 2010; in the data active = inhibition above about 30%, passing the limit was not always enough; inconclusive = no clear call, values can overlap the other calls;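 also: 0% = vehicle neutral wells and 100% = reference inhibitor wells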
ERAP1 inh: human ERAP1 aminopeptidase inhibitors, primary screen, biochemical, single point, plate reader; 340,000 tested, 0.15% active; inhibition, % at 10.7 µM; Endoplasmic reticulum aminopeptidase 1 (Homo sapiens), Q9NZ08; recombinant ERAP1, Leu-AMC fluorescence, 60 min; AID 652197, 2013;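 active = mean replicate inhibition of at least 30%, or all replicates individually reaching that 30% level; inactive = mean below 30% and not every replicate reaching it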;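 also: 0% = neutral control wells and 100% = L-leucinethiol positive control wells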
Target sequence (Q9NZ08 whole entry, looked up): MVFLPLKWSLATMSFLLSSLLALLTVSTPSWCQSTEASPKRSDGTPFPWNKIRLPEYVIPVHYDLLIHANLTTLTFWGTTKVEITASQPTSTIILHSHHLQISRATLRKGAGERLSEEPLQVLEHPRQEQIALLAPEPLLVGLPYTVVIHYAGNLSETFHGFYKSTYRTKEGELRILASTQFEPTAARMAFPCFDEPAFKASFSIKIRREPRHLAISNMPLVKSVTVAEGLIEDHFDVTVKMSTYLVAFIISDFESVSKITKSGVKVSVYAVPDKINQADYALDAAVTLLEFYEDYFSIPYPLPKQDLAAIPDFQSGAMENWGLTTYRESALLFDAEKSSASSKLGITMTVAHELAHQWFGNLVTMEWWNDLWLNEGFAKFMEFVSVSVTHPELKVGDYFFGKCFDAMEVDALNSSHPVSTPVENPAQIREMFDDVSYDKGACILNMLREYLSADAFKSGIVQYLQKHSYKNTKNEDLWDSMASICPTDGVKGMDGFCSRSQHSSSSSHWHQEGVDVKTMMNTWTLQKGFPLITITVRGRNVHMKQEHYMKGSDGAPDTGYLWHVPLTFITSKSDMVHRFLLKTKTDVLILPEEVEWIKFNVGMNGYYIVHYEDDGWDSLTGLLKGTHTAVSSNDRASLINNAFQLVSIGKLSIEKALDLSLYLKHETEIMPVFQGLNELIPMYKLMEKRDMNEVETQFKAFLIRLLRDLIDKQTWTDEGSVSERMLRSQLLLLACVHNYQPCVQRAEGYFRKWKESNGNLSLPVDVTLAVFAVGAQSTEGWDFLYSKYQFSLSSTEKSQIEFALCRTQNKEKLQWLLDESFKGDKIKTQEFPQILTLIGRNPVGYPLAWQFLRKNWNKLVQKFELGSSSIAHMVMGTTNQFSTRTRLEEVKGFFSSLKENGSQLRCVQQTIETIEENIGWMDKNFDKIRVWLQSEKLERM
* marks the source's active call; other numbers are inactive results; ? = inconclusive; . = no result given; + = active, no number. Rows were chosen to be rich in hits. Some 2.1% of all compounds tested hit in one or more screens of this group.

SMILES	ARNT TACC3 PPI	rRNA inh HTS	F508del corr	PvdQ acylase	ERAP1 inh
C[C@H](CO)N1C[C@H](C)[C@@H](CN(C)Cc2ccc(-c3ccccc3)cc2)Oc2ccc(NS(=O)(=O)c3ccc(F)cc3)cc2CC1=O	.	2.2	3.7	.	.
COc1ccc(C(=O)Oc2c(CN3CCOCC3)cc(Cl)c3cccnc23)cc1OC	.	-7.1	1.3	.	3.5
Cn1c(SCc2cccc(Br)c2)nnc1-c1ccccn1	9.1	-35.2*	-0.3	-4.1	3.7
CCS(=O)(=O)Nc1ccc2c(c1)C(=O)N(C)C[C@@H](OC)[C@H](C)CN(C(=O)NC(C)C)[C@H](C)CO2	0.9	1.1	-1.0	.	-1.1
COc1cc(/C=C(\C#N)C(=O)NCC2CCCO2)ccc1OCC(=O)O (stereo not given)	.	16.4	4.1	4.7	2.9
COc1ccccc1-c1ccc([C@H]2[C@H](C#N)N(C(=O)CN(C)C)[C@H]2CO)cc1	-5.6	1.2	-1.9	.	-1.5
CN=c1scc(-c2ccccc2F)n1/N=C(\C)c1cccnc1	39.5*	-48.6	0.0	8.7	1.0
Cc1ccc(N=C2NC(=O)/C(=C/c3cccn3C)S2)c(C)c1	2.2	-12.4	0.0	-13.5	4.1
O=C(Nc1ccc(Br)cc1)C1CC(c2c(F)cccc2Cl)=NO1 (stereo not given)	2.7	-2.6	-1.5	1.0	0.8
CCN(CC)CC(=O)N1CCCC(C(=O)c2ccccc2OC)C1 (stereo not given)	-0.8	12.2	-1.9	-14.3	-2.0
O=C1NC(=Nc2ccc(O)cc2)S/C1=C/c1ccco1	-3.9	-10.3	11.2*	-1.6	0.8
O=C(O)c1cccc(S(=O)(=O)NCCC(c2ccccc2)c2ccccc2)c1	-12.9	-27.1*	2.0	-0.2	-4.8
Cc1ccc(C(C[N+](=O)[O-])c2c(N)n(C)c(=O)n(C)c2=O)cc1 (stereo not given)	9.6	-24.4*	0.8	1.4	.
Cc1onc(-c2ccccc2)c1C(=O)NNC(=S)NC(=O)c1ccc2c(c1)OCO2	15.5	-40.5*	1.4	-17.1	0.2
O=C(CSc1nc(C2CC2)nc2ccccc12)Nc1ccccc1Cl	1.1	0.0	-2.7	-10.1	-4.6
O=C(O)CC/C(=N\Nc1ccc(Cl)cc1)c1cccs1	-3.6	-28.3*	-0.2	-1.9	-0.4
N#CC(Sc1ccccn1)c1ccc(Cl)cc1 (stereo not given)	-4.8	16.7	-1.0	47.8*	8.1
COc1cc2c(cc1NC(=O)C(C)Sc1cccc[n+]1[O-])oc1ccccc12 (stereo not given)	7.4	-32.7*	.	-12.6	7.0
COc1ccccc1-c1ccc2c(c1)[C@H]1[C@H](CCN1C(=O)C1CC1)[C@@H](CO)N2	5.1	5.8	1.6	.	0.2
O=c1ccc(-c2ccc(S(=O)(=O)NCC3CCN(Cc4ccccc4F)CC3)s2)n[nH]1	49.9*	-5.1	1.5	-1.9	-0.5
COc1ccccc1S(=O)(=O)N1CC[C@@H]2[C@@H](CO)N(C)c3ccc(-c4ccc(F)cc4)cc3[C@@H]21	0.1	2.5	12.4*	.	0.1
COc1ccc(NC2=C(NCCO)C(=O)c3ccccc3C2=O)cc1	59.6*	10.6	.	8.3	-1.0
O=C(Nc1ccccc1)N[C@@H]1CC[C@@H](CCNS(=O)(=O)c2cccc(F)c2)O[C@H]1CO	-6.7	-2.5	-0.6	.	-2.1
CCC(=O)Nc1ccc2c(c1)C(=O)N(C)[C@H]1CC[C@@H](CC(=O)NCC3CC3)O[C@H]1CO2	-2.7	2.8	0.8	.	-1.7
C[C@H]1CN([C@@H](C)CO)C(=O)c2cccc(NC(=O)Nc3ccc(F)cc3)c2O[C@@H]1CN(C)Cc1ccccc1	0.1	-8.6	2.0	.	-0.3
SMILES	ARNT TACC3 PPI	rRNA inh HTS	F508del corr	PvdQ acylase	ERAP1 inh
COc1ccc(-c2nnc3c4ccccc4c(C)nn23)cc1S(=O)(=O)N1CCN(CCO)CC1	+	.	.	2.9	.
O=C(C[C@@H]1CC[C@H](NC(=O)CN2CCOCC2)[C@H](CO)O1)NC1CCC1	0.0	1.8	-5.2	.	-0.7
O=C(C[C@@H]1C=C[C@@H](NC(=O)NC2CCCCC2)[C@@H](CO)O1)NCc1ccc(F)cc1	-2.3	0.8	-2.3	.	0.2
Nc1nccc(SCc2ccc(Cl)cc2Cl)n1	0.6	-2.3	2.4	-14.2	-0.1
O=C(COC(=O)c1cccc(NS(=O)(=O)c2ccc(F)c(F)c2)c1)NC(=O)NC1CCCC1	1.4	-36.5*	.	-2.2	-0.4
COc1ccc(C2=NS(=O)(=O)N(C)C(C(=O)NC(C)c3ccccc3)=C2)cc1OC (stereo not given)	.	-14.3	-1.0	3.4	-0.4
O=C(CNC(=O)C(c1ccccc1)c1ccccc1)N/N=C/c1ccc(O)c([N+](=O)[O-])c1	-1.2	-19.8*	-1.4	7.2	-4.1
Cc1ccc(Cl)cc1N1CCN(Cc2cc(=O)n3ccsc3n2)CC1	5.6	-28.6*	3.9	14.9	-0.4
CCOC(=O)N1CCN(C(=O)COc2cccc3c2CCN(Cc2ccccc2F)C3=O)CC1	36.2	.	.	15.3	0.3
O=C1CC(c2ccccc2)CC2=C1C=Nc1ccccc1N2 (stereo not given)	-0.9	0.8	9.2*	5.5	.
O=C(C[C@H]1CC[C@H]2[C@@H](COC[C@H](O)CN2C(=O)c2ccncc2)O1)NCc1cccc(F)c1	-2.5	5.8	-1.8	.	.
N#C[C@H]1[C@@H](c2ccccc2C2=CCCCC2)[C@@H](CO)N1C(=O)C1CCOCC1	.	-1.5	-1.5	.	-0.3
Cc1ccccc1CN1C(=O)c2ccccc2Sc2ccc(C(=O)NCCN3CCOCC3)cc21	-6.3	-1.8	0.3	-4.2	0.0
Nc1ncncc1-c1ccc(Cl)cc1	-7.5	-21.6*	-0.1	-1.3	-3.8
Cc1noc(C)c1S(=O)(=O)N(C)C[C@H]1Oc2ccc(NC(=O)C3CC3)cc2CC(=O)N([C@H](C)CO)C[C@H]1C	-2.9	1.8	-2.2	.	0.6
COCCNC(=S)Nc1ccc(Cl)c(Cl)c1	-15.1	5.3	.	-7.5	-3.2
C/C(N)=C(/C#N)C(=O)COC(=O)c1ccccc1C(=O)c1ccc(C)cc1	5.7	-21.0*	-1.1	-1.3	-3.9
COc1cccc(C(=O)OCn2nnc3ccccc3c2=O)c1	2.7	-21.8*	-1.9	-8.0	-3.1
C=CCNc1cccc2c1S(=O)(=O)N[C@@H](C)CO2	.	12.9	-1.1	.	-6.0
COc1cccc(C(=O)N[C@H](C(=O)N2CCC[C@H]2C(=O)NCCc2ccccc2Cl)c2ccccc2)c1	.	-33.6*	-4.3	.	2.6

Screening data from PubChem BioAssay.
